According to the supplement of paper PMC10681739:

biological target: RUNX1 (UniProt Q01196); assay: RUNX1 binding intensity (PBM fluorescence), RUNX1 alone (arbitrary fluorescence units); higher = stronger binding; details: RUNX1 concentration 2 nM; ETS1 concentration 0 nM
Protocol: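 Cooperative gcPBM on 36-bp genomic probes with neighbouring ETS1 and RUNX1 sites. Recombinant human RUNX1 (2 nM) was incubated alone or with ETS1 (25 nM) and detected with anti-RUNX1 antibody plus Alexa488 secondary. Values are medians over 4 replicate spots; the RUNX1+ETS1 data were normalised to the RUNX1-only data. The probes sit in constant array flanks that are not printed.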
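Wherever RUNX1 binding intensity (PBM fluorescence), RUNX1 alone is given: Full-length recombinant human RUNX1 bound to double-stranded 36-bp genomic probes on a high-density microarray, scored as Alexa488 fluorescence per spot via anti-RUNX1 antibody, median of four replicate spots.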

RUNX1, sequence (Q01196 whole entry): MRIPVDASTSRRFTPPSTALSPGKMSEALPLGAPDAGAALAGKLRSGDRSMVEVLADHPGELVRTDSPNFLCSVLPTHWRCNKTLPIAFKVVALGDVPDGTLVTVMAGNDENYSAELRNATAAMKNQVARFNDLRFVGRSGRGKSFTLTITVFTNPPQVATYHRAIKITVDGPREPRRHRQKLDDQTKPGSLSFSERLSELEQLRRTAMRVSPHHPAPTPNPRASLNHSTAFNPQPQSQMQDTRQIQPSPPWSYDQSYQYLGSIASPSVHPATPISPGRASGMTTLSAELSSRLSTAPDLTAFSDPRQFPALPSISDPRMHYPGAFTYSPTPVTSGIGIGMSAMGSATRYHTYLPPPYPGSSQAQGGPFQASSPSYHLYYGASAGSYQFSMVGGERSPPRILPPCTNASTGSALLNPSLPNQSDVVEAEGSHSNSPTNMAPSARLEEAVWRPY

Sequence | RUNX1 binding intensity
GGGCCCGGGCCAGGAAGTGGTTTTGCAGAGGTGTTT | 763
AGCCACGGACTTCCGCCTACAGGTCGCCGCAGGTCC | 756
GAGAGGAGGATGTTGTCAGATACCCACAAATGAGAA | 812
GCTCCTGGCCCGCACTTCCGACCACACACTGGGGAC | 1180
GCACCGTCTACCCGGAAGTTGTGGGCTGGGAGGGAT | 813

biological target: T1, ETS1 (UniProt P14921); assay: ETS1 binding intensity (PBM fluorescence) in presence of RUNX1, normalised to ETS1-only experiment (arbitrary fluorescence units); higher = stronger binding; details: ETS1 concentration 1 nM; RUNX1 concentration 25 nM
T1 sequence: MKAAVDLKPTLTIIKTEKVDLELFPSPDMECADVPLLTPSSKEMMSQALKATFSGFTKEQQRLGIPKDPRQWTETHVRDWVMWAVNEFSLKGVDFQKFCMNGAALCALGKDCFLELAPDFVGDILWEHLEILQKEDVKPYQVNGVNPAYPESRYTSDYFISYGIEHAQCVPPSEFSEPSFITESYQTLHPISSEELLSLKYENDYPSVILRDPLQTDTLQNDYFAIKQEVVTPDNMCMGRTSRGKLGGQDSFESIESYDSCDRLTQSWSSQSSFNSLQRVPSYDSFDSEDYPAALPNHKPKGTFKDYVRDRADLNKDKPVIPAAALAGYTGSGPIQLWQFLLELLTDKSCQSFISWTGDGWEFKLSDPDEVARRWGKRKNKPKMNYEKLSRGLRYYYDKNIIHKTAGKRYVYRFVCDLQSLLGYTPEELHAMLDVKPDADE

Sequence | ETS1 binding intensity
TCTACATCCTGCAGTTCTCCATTGTGGCCATTAGGT | 319
TGATGCAGGAAGGGGTGGAGTCACCACAGGAGGTAG | 952
AGGTGGGAGGAAGTTCCTACCCCGGCGCGGTGTGCA | 620
GTCCCCTCCCCAGGATGTGGCCACCCGCTAGAGCAT | 1560
TTTATCCTTATTTCCTGGCTTCGCCCACAAGCACAG | 625
GGGCTTCCGGCTGAACCCATGGCTGCGGGCTGTGCT | 329
TCTGGGCTGACTTCCTGGCTTCGTCCCACAACTTCA | 617
GGGCCCGGGCCAGGAAGTGGTTTTGCAGAGGTGTTT | 7660
TGCTTAGAACACGGAAACACTGAGGTTTTACTTTGA | 560
TAGCAGGAAGCCGATTCGCCCTATATGCAACCACTT | 570
GATTAAGAGGAAGTGTGTGTGATTATTACCGCTGGA | 1540
ATTGTAAATTTCCTTTAAACGTCCCCACCGCGCTCC | 480
AGCCACGGACTTCCGCCTACAGGTCGCCGCAGGTCC | 882
CCAGAGCAGGATGTTCTGCTGTGGCTAGATAAGCCC | 916
GGGGCGCTGCGCAGGAAGCCGCAGTCCCTCTGCGGA | 1210
ACGCTGGAATCGCGGAAACCGCCGGTGCACGTTGGA | 627
CTTGCTTGAGTCACAGGAAACCACTCAGAGGCTAAC | 2860
GGTCTGGAGGATGTTTGCAGCTGCTGTGGGTGGTGG | 530
TGAGGAAGTGTAAGTCACAATAAGAAGCCACATATA | 519
GCCCCCATGCTTCCTGTTGTGGGAGATGAAGTGTGG | 1710

Sequence | ETS1 binding intensity
CAAGAATGAGAAAGGAAGCTGGCGGTTGGGCAGGTG | 1260
CCGAAGAGGAAGCTCCACAGGACCTCCGCGGTCAGC | 1000
GAGAGGAGGATGTTGTCAGATACCCACAAATGAGAA | 621
GCTTCGTTTCCCGCCGGGGCTCACCGCGCCCCCCTA | 615
CTCAGCGGAAGAGCGGGCCTCTGGGCCGCAGTGACC | 430
GGCTTTTCCGGGATCCCTTTCGCCTCATCACCGCAG | 301
TTCTCCACTTCCTTCTTTACCTCACCTACCACATAA | 544
CAGTTCCAGGAAGCAGCCCCAAGCTTGTGGCCCTGA | 305
AAAGAGAAAGGAAACAAAGTATAGCACCACAGTGAG | 554
GGAGCAGGAAGCGTCGCCGGGGGGCCCACAAGGGTA | 614
TGAGGCTCAGAGGAAGTGACTGGCCCGCAGGGTCAC | 1550
GCACCGTGGCACTTCCGCGAGCGCCGCAGGCCCTGC | 360
GCTCCTGGCCCGCACTTCCGACCACACACTGGGGAC | 592
CTGCAGACAGGAGGATGTGGGCTTGCGCGCAAACAG | 745
CCGAGACACATGGGATGTGGGCGGGAGGAGGAATTG | 941
GCACCGTCTACCCGGAAGTTGTGGGCTGGGAGGGAT | 9990
CCGACCTTAACGACATCCTGCGGCTCAGCGTGGAGG | 437
TTTCCAGAGGATGTAGCTTCTGCGGGAGAGCTTCAA | 584
TGGAATTGAAAGGAAGCTGGCGCCACCGCAGAGGAC | 2830
GAGTGGGGGTGGGGAGGAAGCCACAGGGCCGGGCTG | 771
